Test results as given in PubChem BioAssay AID1159580 (chemical genetic matrix, 2015).
Among all 5,500 compounds or so, about 2,000 (36%) were called active. Another 18% or so got no clear call; they are omitted. The list shows a part of the results. Values without a mark were called inactive. Rule as the data show it: active = normalized growth mostly below about 0.91 (no sharp cut-off); inconclusive = no clear call, values can overlap the other calls; inactive = mostly above about 0.92.

Experiment: chemical genetic growth profiling, strain panel (AID 1159580);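 also: tested at 20 µM; growth read once vehicle control cultures reached saturation at 30 °C; 1 = growth at the plate median or of vehicle wells; lower values mean less growth of the strain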
Conditions: growth OD

## CCCCC/C=C\C/C=C\C/C=C\C/C=C\CCCC(=O)O
S. cerevisiae deletion strains, locus YJR043C, strain POL32, hits give low values
  normalized growth: 0.975
S. cerevisiae deletion strains, locus YJR075W, strain HOC1, hits give low values
  normalized growth: 0.968
S. cerevisiae deletion strains, locus YKL009W, strain mrt4, hits give low values
  normalized growth: 0.982
S. cerevisiae deletion strains, locus YKL068W, hits give low values
  normalized growth: 0.973
S. cerevisiae deletion strains, locus YKL085W, strain MDH1 (second series), hits give low values
  normalized growth: 0.958
S. cerevisiae deletion strains, locus YKL085W, strain MDH1, hits give low values
  normalized growth: 0.958
S. cerevisiae deletion strains, locus YKL160W, strain elf1, hits give low values
  normalized growth: 0.98
S. cerevisiae deletion strains, locus YKL190W, strain CNB1, hits give low values
  normalized growth: 0.987
S. cerevisiae deletion strains, locus YKR001C, strain vps1, hits give low values
  normalized growth: 0.857 (active)
S. cerevisiae deletion strains, locus YKR026C, strain gcn3, hits give low values
  normalized growth: 0.944
S. cerevisiae deletion strains, locus YKR091W, strain srl3, hits give low values
  normalized growth: 0.967
S. cerevisiae deletion strains, locus YLL001W, strain dnm1, hits give low values
  normalized growth: 0.96
S. cerevisiae deletion strains, locus YLL026W, hits give low values
  normalized growth: 0.976
S. cerevisiae deletion strains, locus YLL041C, strain sdh2, hits give low values
  normalized growth: 0.975
S. cerevisiae deletion strains, locus YLR027C, strain aat2, hits give low values
  normalized growth: 0.978
S. cerevisiae deletion strains, locus YLR039C, strain RIC1, hits give low values
  normalized growth: 0.686
S. cerevisiae deletion strains, locus YLR058C, strain SHM2, hits give low values
  normalized growth: 0.972
S. cerevisiae deletion strains, locus YLR102C, strain apc9, hits give low values
  normalized growth: 0.971
S. cerevisiae deletion strains, locus YLR221C, strain rsa3, hits give low values
  normalized growth: 0.972
S. cerevisiae deletion strains, locus YLR258W, strain gsy2, hits give low values
  normalized growth: 0.966
S. cerevisiae deletion strains, locus YLR262C, strain YPT6 (second series), hits give low values
  normalized growth: 0.856 (active)
S. cerevisiae deletion strains, locus YLR262C, strain YPT6, hits give low values
  normalized growth: 0.719
S. cerevisiae deletion strains, locus YLR268W, strain sec22, hits give low values
  normalized growth: 1.01
S. cerevisiae deletion strains, locus YLR320W, strain mms22, hits give low values
  normalized growth: 0.884
S. cerevisiae deletion strains, locus YLR330W, strain CHS5, hits give low values
  normalized growth: 0.984
S. cerevisiae deletion strains, locus YLR342W, strain FKS1 (second series), hits give low values
  normalized growth: 0.942
S. cerevisiae deletion strains, locus YLR342W, strain FKS1, hits give low values
  normalized growth: 0.969
S. cerevisiae deletion strains, locus YLR357W, strain rsc2, hits give low values
  normalized growth: 0.935
S. cerevisiae deletion strains, locus YLR370C, strain arc18, hits give low values
  normalized growth: 0.964
S. cerevisiae deletion strains, locus YLR371W, strain rom2, hits give low values
  normalized growth: 0.975
S. cerevisiae deletion strains, locus YLR384C, strain iki3, hits give low values
  normalized growth: 0.982
S. cerevisiae deletion strains, locus YLR418C, strain cdc73, hits give low values
  normalized growth: 0.953
S. cerevisiae deletion strains, locus YML016C, strain PPZ1, hits give low values
  normalized growth: 1
S. cerevisiae deletion strains, locus YML032C, strain rad52, hits give low values
  normalized growth: 0.967
S. cerevisiae deletion strains, locus YML120C, strain ndi1, hits give low values
  normalized growth: 0.986
S. cerevisiae deletion strains, locus YML124C, strain tub3, hits give low values
  normalized growth: 0.983
S. cerevisiae deletion strains, locus YMR058W, strain fet3, hits give low values
  normalized growth: 0.919
S. cerevisiae deletion strains, locus YMR078C, strain ctf18, hits give low values
  normalized growth: 0.964
S. cerevisiae deletion strains, locus YMR125W, strain sto1, hits give low values
  normalized growth: 0.977
S. cerevisiae deletion strains, locus YMR129W, hits give low values
  normalized growth: 0.977
S. cerevisiae deletion strains, locus YMR205C, strain PFK2, hits give low values
  normalized growth: 0.919
S. cerevisiae deletion strains, locus YMR223W, strain ubp8, hits give low values
  normalized growth: 0.953
S. cerevisiae deletion strains, locus YMR231W, strain pep5, hits give low values
  normalized growth: 0.974
S. cerevisiae deletion strains, locus YMR263W, strain SAP30, hits give low values
  normalized growth: 1
S. cerevisiae deletion strains, locus YMR307W, strain GAS1, hits give low values
  normalized growth: 0.966
S. cerevisiae deletion strains, locus YNL067W, strain RPL9B, hits give low values
  normalized growth: 0.987
S. cerevisiae deletion strains, locus YNL071W, strain lat1, hits give low values
  normalized growth: 0.857 (active)
S. cerevisiae deletion strains, locus YNL128W, strain TEP1, hits give low values
  normalized growth: 0.995
S. cerevisiae deletion strains, locus YNL153C, strain GIM3, hits give low values
  normalized growth: 1
S. cerevisiae deletion strains, locus YNL209W, strain ssb2, hits give low values
  normalized growth: 0.983
S. cerevisiae deletion strains, locus YNL233W, strain BNI4, hits give low values
  normalized growth: 0.981
S. cerevisiae deletion strains, locus YNL248C, strain rpa49, hits give low values
  normalized growth: 0.972
S. cerevisiae deletion strains, locus YNL250W, strain rad50, hits give low values
  normalized growth: 0.924
S. cerevisiae deletion strains, locus YNL271C, strain bni1, hits give low values
  normalized growth: 0.973
S. cerevisiae deletion strains, locus YNL298W, strain CLA4, hits give low values
  normalized growth: 0.956
S. cerevisiae deletion strains, locus YNL307C, strain MCK1, hits give low values
  normalized growth: 0.733 (active)
S. cerevisiae deletion strains, locus YNL322C, strain KRE1 (second series), hits give low values
  normalized growth: 0.996
S. cerevisiae deletion strains, locus YNL322C, strain KRE1, hits give low values
  normalized growth: 0.986
S. cerevisiae deletion strains, locus YNR049C, strain mso1, hits give low values
  normalized growth: 0.971
S. cerevisiae deletion strains, locus YNR052C, strain pop2, hits give low values
  normalized growth: 0.977
S. cerevisiae deletion strains, locus YOL006C, strain TOP1, hits give low values
  normalized growth: 0.836
S. cerevisiae deletion strains, locus YOL012C, strain htz1
  normalized growth: 0.8
S. cerevisiae deletion strains, locus YOL147C, strain pex11, hits give low values
  normalized growth: 0.987
S. cerevisiae deletion strains, locus YOR001W, strain rrp6, hits give low values
  normalized growth: 0.971
S. cerevisiae deletion strains, locus YOR061W, strain CKA2, hits give low values
  normalized growth: 0.986
S. cerevisiae deletion strains, locus YOR069W, strain VPS5, hits give low values
  normalized growth: 0.99
S. cerevisiae deletion strains, locus YOR070C, strain gyp1, hits give low values
  normalized growth: 0.98
S. cerevisiae deletion strains, locus YOR080W, strain dia2, hits give low values
  normalized growth: 0.97
S. cerevisiae deletion strains, locus YOR083W, strain WHI5, hits give low values
  normalized growth: 0.996
S. cerevisiae deletion strains, locus YOR106W, strain vam3, hits give low values
  normalized growth: 0.978
S. cerevisiae deletion strains, locus YOR136W, strain idh2, hits give low values
  normalized growth: 0.965
S. cerevisiae deletion strains, locus YOR144C, strain elg1, hits give low values
  normalized growth: 0.986
S. cerevisiae deletion strains, locus YOR184W, strain ser1, hits give low values
  normalized growth: 0.895
S. cerevisiae deletion strains, locus YOR265W, strain rbl2, hits give low values
  normalized growth: 0.978
S. cerevisiae deletion strains, locus YOR270C, strain vph1, hits give low values
  normalized growth: 0.924
S. cerevisiae deletion strains, locus YOR290C, strain snf2, hits give low values
  normalized growth: 0.89
S. cerevisiae deletion strains, locus YOR316C, strain cot1, hits give low values
  normalized growth: 0.982
S. cerevisiae deletion strains, locus YPL051W, strain arl3, hits give low values
  normalized growth: 0.985
S. cerevisiae deletion strains, locus YPL055C, strain LGE1, hits give low values
  normalized growth: 0.972
S. cerevisiae deletion strains, locus YPL078C, strain atp4, hits give low values
  normalized growth: 0.967
S. cerevisiae deletion strains, locus YPL106C, strain sse1, hits give low values
  normalized growth: 0.931
S. cerevisiae deletion strains, locus YPL240C, strain hsp82, hits give low values
  normalized growth: 0.978
S. cerevisiae deletion strains, locus YPL241C, strain CIN2, hits give low values
  normalized growth: 0.986
S. cerevisiae deletion strains, locus YPR119W, strain clb2, hits give low values
  normalized growth: 0.969
S. cerevisiae deletion strains, locus YPR141C, strain kar3, hits give low values
  normalized growth: 0.975
S. cerevisiae deletion strains, locus YPR163C, strain tif3, hits give low values
  normalized growth: 0.965
S. cerevisiae deletion strains, locus YPR167C, strain met16, hits give low values
  normalized growth: 0.986
S. cerevisiae deletion strains, strain wtn01, hits give low values
  normalized growth: 0.972
S. cerevisiae strains, strain wild type, hits give low values
  normalized growth: 0.976
